Laboratory results as given in PubChem BioAssay AID1159580 (chemical genetic matrix, 2015).
The campaign covered roughly 5,500 compounds. About 2,000 (36%) were called active. About 18% were inconclusive and are not listed. No stated cut-off is given here; in the data, active means normalized growth mostly below about 0.91 (no sharp cut-off); inconclusive means no clear call, values can overlap the other calls; inactive means mostly above about 0.92. The list shows a part of the results.

Assay: chemical genetic growth profiling, strain panel (AID 1159580);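 further: tested at 20 µM; growth read once vehicle control cultures reached saturation at 30 °C; 1 = growth at the plate median or of vehicle wells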
Conditions: growth OD

Measured: normalized growth

C=CCCCCCCCCCCCC(O)CC(O)COC(C)=O (stereo not given) (tested in a mixture with another compound)
inactive: S. cerevisiae deletion strains, locus YAL013W, strain DEP1, stronger effect = lower value 0.943 | S. cerevisiae deletion strains, locus YAL021C, strain ccr4, stronger effect = lower value 1.01 | S. cerevisiae deletion strains, locus YAL026C, strain drs2, stronger effect = lower value 0.937 | S. cerevisiae deletion strains, locus YAL030W, strain snc1, stronger effect = lower value 0.963 | S. cerevisiae deletion strains, locus YBL061C, strain skt5, stronger effect = lower value 0.95 | S. cerevisiae deletion strains, locus YBR171W, strain sec66, stronger effect = lower value 0.946 | S. cerevisiae deletion strains, locus YBR229C, strain ROT2, stronger effect = lower value 1 | S. cerevisiae deletion strains, locus YBR231C, strain swc5, stronger effect = lower value 0.971 | S. cerevisiae deletion strains, locus YBR279W, strain paf1, stronger effect = lower value 0.949 | S. cerevisiae deletion strains, locus YCL029C, strain bik1, stronger effect = lower value 0.951 | S. cerevisiae deletion strains, locus YCL061C, strain MRC1, stronger effect = lower value 0.936 | S. cerevisiae deletion strains, locus YCL069W, strain vba3, stronger effect = lower value 0.963 | S. cerevisiae deletion strains, locus YCR088W, strain abp1, stronger effect = lower value 0.978 | S. cerevisiae deletion strains, locus YDL005C, strain med2, stronger effect = lower value 0.955 | S. cerevisiae deletion strains, locus YDL035C, strain GPR1, stronger effect = lower value 0.907 | S. cerevisiae deletion strains, locus YDL040C, strain nat1, stronger effect = lower value 0.967 | S. cerevisiae deletion strains, locus YDL101C, strain DUN1, stronger effect = lower value 0.983 | S. cerevisiae deletion strains, locus YDL134C, strain PPH21, stronger effect = lower value 0.892 | S. cerevisiae deletion strains, locus YDL185W, strain tfp1, stronger effect = lower value 1.01 | S. cerevisiae deletion strains, locus YDR001C, strain nth1, stronger effect = lower value 0.967 | S. cerevisiae deletion strains, locus YDR069C, strain doa4, stronger effect = lower value 1.02 | S. cerevisiae deletion strains, locus YDR137W, strain rgp1, stronger effect = lower value 0.882 | S. cerevisiae deletion strains, locus YDR150W, strain NUM1, stronger effect = lower value 1.02 | S. cerevisiae deletion strains, locus YDR159W, strain sac3, stronger effect = lower value 0.947 | S. cerevisiae deletion strains, locus YDR162C, strain NBP2, stronger effect = lower value 0.999 | S. cerevisiae deletion strains, locus YDR195W, strain ref2 0.875 | S. cerevisiae deletion strains, locus YDR297W, strain sur2, stronger effect = lower value 0.962 | S. cerevisiae deletion strains, locus YDR334W, strain swr1, stronger effect = lower value 0.993 | S. cerevisiae deletion strains, locus YDR335W, strain msn5, stronger effect = lower value 0.969 | S. cerevisiae deletion strains, locus YDR388W, stronger effect = lower value 0.991 | S. cerevisiae deletion strains, locus YEL003W, strain gim4, stronger effect = lower value 0.95 | S. cerevisiae deletion strains, locus YEL037C, strain rad23, stronger effect = lower value 0.966 | S. cerevisiae deletion strains, locus YEL061C, strain CIN8 (second series), stronger effect = lower value 0.971 | S. cerevisiae deletion strains, locus YER015W, strain faa2, stronger effect = lower value 0.982 | S. cerevisiae deletion strains, locus YER016W, strain bim1, stronger effect = lower value 0.981 | S. cerevisiae deletion strains, locus YER110C, stronger effect = lower value 0.995 | S. cerevisiae deletion strains, locus YER111C, strain swi4, stronger effect = lower value 0.947 | S. cerevisiae deletion strains, locus YER155C, strain BEM2 (second series), stronger effect = lower value 0.877 | S. cerevisiae deletion strains, locus YER167W, strain BCK2, stronger effect = lower value 0.979 | S. cerevisiae deletion strains, locus YFR010W, strain ubp6, stronger effect = lower value 0.974 | S. cerevisiae deletion strains, locus YGL078C, strain dbp3, stronger effect = lower value 0.933 | S. cerevisiae deletion strains, locus YGL167C, strain pmr1, stronger effect = lower value 0.966 | S. cerevisiae deletion strains, locus YGL173C, strain kem1, stronger effect = lower value 0.941 | S. cerevisiae deletion strains, locus YGL227W, strain vid30, stronger effect = lower value 0.969 | S. cerevisiae deletion strains, locus YGL240W, strain doc1, stronger effect = lower value 0.952 | S. cerevisiae deletion strains, locus YGL248W, strain PDE1, stronger effect = lower value 0.89 | S. cerevisiae deletion strains, locus YGR135W, strain pre9, stronger effect = lower value 0.971 | S. cerevisiae deletion strains, locus YGR229C, strain SMI1, stronger effect = lower value 0.838 | S. cerevisiae deletion strains, locus YGR252W, strain gcn5, stronger effect = lower value 0.782 | S. cerevisiae deletion strains, locus YHR027C, strain rpn1, stronger effect = lower value 0.964 | S. cerevisiae deletion strains, locus YHR030C, strain SLT2, stronger effect = lower value 1.01 | S. cerevisiae deletion strains, locus YHR079C, strain IRE1 (second series), stronger effect = lower value 0.993 | S. cerevisiae deletion strains, locus YHR094C, strain hxt1, stronger effect = lower value 0.992 | S. cerevisiae deletion strains, locus YHR200W, strain rpn10, stronger effect = lower value 0.938 | S. cerevisiae deletion strains, locus YIL066C, strain RNR3, stronger effect = lower value 0.921 | S. cerevisiae deletion strains, locus YIL073C, strain SPO22, stronger effect = lower value 1.05 | S. cerevisiae deletion strains, locus YIR030C, strain dcg1, stronger effect = lower value 0.972 | S. cerevisiae deletion strains, locus YJL092W, strain hpr5, stronger effect = lower value 0.973 | S. cerevisiae deletion strains, locus YJL095W, strain BCK1, stronger effect = lower value 0.827 | S. cerevisiae deletion strains, locus YJL115W, strain asf1, stronger effect = lower value 0.953 | S. cerevisiae deletion strains, locus YJL134W, strain LCB3, stronger effect = lower value 1.02 | S. cerevisiae deletion strains, locus YJL154C, strain vps35, stronger effect = lower value 0.965 | S. cerevisiae deletion strains, locus YJL168C, strain set2, stronger effect = lower value 0.992 | S. cerevisiae deletion strains, locus YJL187C, strain SWE1 (second series), stronger effect = lower value 0.967 | S. cerevisiae deletion strains, locus YJL187C, strain SWE1, stronger effect = lower value 0.961 | S. cerevisiae deletion strains, locus YKL068W, stronger effect = lower value 1.01 | S. cerevisiae deletion strains, locus YKL085W, strain MDH1 (second series), stronger effect = lower value 0.943 | S. cerevisiae deletion strains, locus YKL085W, strain MDH1, stronger effect = lower value 0.943 | S. cerevisiae deletion strains, locus YKL160W, strain elf1, stronger effect = lower value 0.923 | S. cerevisiae deletion strains, locus YKR026C, strain gcn3, stronger effect = lower value 0.974 | S. cerevisiae deletion strains, locus YKR091W, strain srl3, stronger effect = lower value 0.975 | S. cerevisiae deletion strains, locus YLL001W, strain dnm1, stronger effect = lower value 0.908 | S. cerevisiae deletion strains, locus YLL026W, stronger effect = lower value 0.968 | S. cerevisiae deletion strains, locus YLL041C, strain sdh2, stronger effect = lower value 0.973 | S. cerevisiae deletion strains, locus YLR039C, strain RIC1, stronger effect = lower value 1.13 | S. cerevisiae deletion strains, locus YLR058C, strain SHM2, stronger effect = lower value 0.947 | S. cerevisiae deletion strains, locus YLR102C, strain apc9, stronger effect = lower value 0.978 | S. cerevisiae deletion strains, locus YLR268W, strain sec22, stronger effect = lower value 0.975 | S. cerevisiae deletion strains, locus YLR342W, strain FKS1 (second series), stronger effect = lower value 0.824 | S. cerevisiae deletion strains, locus YLR342W, strain FKS1, stronger effect = lower value 0.932 | S. cerevisiae deletion strains, locus YLR357W, strain rsc2, stronger effect = lower value 1.02 | S. cerevisiae deletion strains, locus YLR370C, strain arc18, stronger effect = lower value 0.975 | S. cerevisiae deletion strains, locus YLR384C, strain iki3, stronger effect = lower value 0.97 | S. cerevisiae deletion strains, locus YML016C, strain PPZ1, stronger effect = lower value 1.01 | S. cerevisiae deletion strains, locus YML124C, strain tub3, stronger effect = lower value 0.997 | S. cerevisiae deletion strains, locus YMR058W, strain fet3, stronger effect = lower value 0.953 | S. cerevisiae deletion strains, locus YMR078C, strain ctf18, stronger effect = lower value 0.981 | S. cerevisiae deletion strains, locus YMR125W, strain sto1, stronger effect = lower value 0.942 | S. cerevisiae deletion strains, locus YMR129W, stronger effect = lower value 0.978 | S. cerevisiae deletion strains, locus YMR223W, strain ubp8, stronger effect = lower value 0.928 | S. cerevisiae deletion strains, locus YMR231W, strain pep5, stronger effect = lower value 0.966 | S. cerevisiae deletion strains, locus YMR307W, strain GAS1, stronger effect = lower value 0.869 | S. cerevisiae deletion strains, locus YNL067W, strain RPL9B, stronger effect = lower value 0.995 | S. cerevisiae deletion strains, locus YNL209W, strain ssb2, stronger effect = lower value 0.965 | S. cerevisiae deletion strains, locus YNL248C, strain rpa49, stronger effect = lower value 0.99 | S. cerevisiae deletion strains, locus YNL250W, strain rad50, stronger effect = lower value 1.01 | S. cerevisiae deletion strains, locus YNL271C, strain bni1, stronger effect = lower value 0.947 | S. cerevisiae deletion strains, locus YNL322C, strain KRE1 (second series), stronger effect = lower value 0.973 | S. cerevisiae deletion strains, locus YNR049C, strain mso1, stronger effect = lower value 0.969 | S. cerevisiae deletion strains, locus YOL012C, strain htz1 1.44 | S. cerevisiae deletion strains, locus YOR001W, strain rrp6, stronger effect = lower value 0.943 | S. cerevisiae deletion strains, locus YOR069W, strain VPS5, stronger effect = lower value 0.989 | S. cerevisiae deletion strains, locus YOR070C, strain gyp1, stronger effect = lower value 0.935 | S. cerevisiae deletion strains, locus YOR080W, strain dia2, stronger effect = lower value 0.978 | S. cerevisiae deletion strains, locus YOR106W, strain vam3, stronger effect = lower value 0.875 | S. cerevisiae deletion strains, locus YOR136W, strain idh2, stronger effect = lower value 0.973 | S. cerevisiae deletion strains, locus YOR144C, strain elg1, stronger effect = lower value 0.944 | S. cerevisiae deletion strains, locus YOR265W, strain rbl2, stronger effect = lower value 0.937 | S. cerevisiae deletion strains, locus YOR290C, strain snf2, stronger effect = lower value 0.917 | S. cerevisiae deletion strains, locus YOR316C, strain cot1, stronger effect = lower value 0.984 | S. cerevisiae deletion strains, locus YPL106C, strain sse1, stronger effect = lower value 1.06 | S. cerevisiae deletion strains, locus YPL240C, strain hsp82, stronger effect = lower value 0.958 | S. cerevisiae deletion strains, locus YPL241C, strain CIN2, stronger effect = lower value 1 | S. cerevisiae deletion strains, locus YPR119W, strain clb2, stronger effect = lower value 0.982 | S. cerevisiae deletion strains, locus YPR141C, strain kar3, stronger effect = lower value 1.01
active: S. cerevisiae deletion strains, locus YBR009C, strain hhf1, stronger effect = lower value 0.798 | S. cerevisiae deletion strains, locus YBR021W, strain FUR4, stronger effect = lower value 0.78 | S. cerevisiae deletion strains, locus YBR023C, strain chs3, stronger effect = lower value 0.891 | S. cerevisiae deletion strains, locus YCL011C, strain gbp2, stronger effect = lower value 0.866 | S. cerevisiae deletion strains, locus YCL016C, strain dcc1, stronger effect = lower value 0.907 | S. cerevisiae deletion strains, locus YDL074C, strain BRE1, stronger effect = lower value 0.723 | S. cerevisiae deletion strains, locus YDL192W, strain arf1, stronger effect = lower value 0.875 | S. cerevisiae deletion strains, locus YDR101C, strain arx1, stronger effect = lower value 0.886 | S. cerevisiae deletion strains, locus YDR318W, strain mcm21, stronger effect = lower value 0.911 | S. cerevisiae deletion strains, locus YDR392W, strain spt3, stronger effect = lower value 0.329 | S. cerevisiae deletion strains, locus YDR502C, strain sam2, stronger effect = lower value 0.912 | S. cerevisiae deletion strains, locus YER155C, strain BEM2, stronger effect = lower value 0.646 | S. cerevisiae deletion strains, locus YGL086W, strain mad1, stronger effect = lower value 0.835 | S. cerevisiae deletion strains, locus YGL253W, strain hxk2, stronger effect = lower value 0.847 | S. cerevisiae deletion strains, locus YHR013C, strain ard1, stronger effect = lower value 1.16 [resistant] | S. cerevisiae deletion strains, locus YHR129C, strain ARP1, stronger effect = lower value 0.914 | S. cerevisiae deletion strains, locus YHR142W, strain chs7, stronger effect = lower value 0.714 | S. cerevisiae deletion strains, locus YIL125W, strain kgd1, stronger effect = lower value 0.908 | S. cerevisiae deletion strains, locus YJL095W, strain BCK1 (second series), stronger effect = lower value 0.905 | S. cerevisiae deletion strains, locus YJL129C, strain trk1, stronger effect = lower value 0.802 | S. cerevisiae deletion strains, locus YJL164C, strain tpk1, stronger effect = lower value 0.832 | S. cerevisiae deletion strains, locus YJL166W, strain qcr8, stronger effect = lower value 0.836 | S. cerevisiae deletion strains, locus YKL009W, strain mrt4, stronger effect = lower value 0.864 | S. cerevisiae deletion strains, locus YKR001C, strain vps1, stronger effect = lower value 0.817 | S. cerevisiae deletion strains, locus YLR027C, strain aat2, stronger effect = lower value 0.921 | S. cerevisiae deletion strains, locus YLR221C, strain rsa3, stronger effect = lower value 0.806 | S. cerevisiae deletion strains, locus YLR258W, strain gsy2, stronger effect = lower value 0.906 | S. cerevisiae deletion strains, locus YLR262C, strain YPT6 (second series), stronger effect = lower value 0.823 | S. cerevisiae deletion strains, locus YLR320W, strain mms22, stronger effect = lower value 0.823 | S. cerevisiae deletion strains, locus YLR371W, strain rom2, stronger effect = lower value 0.874 | S. cerevisiae deletion strains, locus YLR418C, strain cdc73, stronger effect = lower value 0.684 | S. cerevisiae deletion strains, locus YML032C, strain rad52, stronger effect = lower value 0.88 | S. cerevisiae deletion strains, locus YML120C, strain ndi1, stronger effect = lower value 0.899 | S. cerevisiae deletion strains, locus YMR205C, strain PFK2, stronger effect = lower value 0.826 | S. cerevisiae deletion strains, locus YNL071W, strain lat1, stronger effect = lower value 0.762 | S. cerevisiae deletion strains, locus YNL233W, strain BNI4, stronger effect = lower value 0.845 | S. cerevisiae deletion strains, locus YNL298W, strain CLA4, stronger effect = lower value 0.824 | S. cerevisiae deletion strains, locus YNL307C, strain MCK1, stronger effect = lower value 0.56 | S. cerevisiae deletion strains, locus YNR052C, strain pop2, stronger effect = lower value 0.898 | S. cerevisiae deletion strains, locus YOL147C, strain pex11, stronger effect = lower value 0.917 | S. cerevisiae deletion strains, locus YOR061W, strain CKA2, stronger effect = lower value 0.672 | S. cerevisiae deletion strains, locus YOR083W, strain WHI5, stronger effect = lower value 0.873 | S. cerevisiae deletion strains, locus YOR184W, strain ser1, stronger effect = lower value 0.446 | S. cerevisiae deletion strains, locus YOR270C, strain vph1, stronger effect = lower value 0.699 | S. cerevisiae deletion strains, locus YPL051W, strain arl3, stronger effect = lower value 0.88 | S. cerevisiae deletion strains, locus YPL078C, strain atp4, stronger effect = lower value 0.882 | S. cerevisiae deletion strains, locus YPR163C, strain tif3, stronger effect = lower value 0.898 | S. cerevisiae deletion strains, locus YPR167C, strain met16, stronger effect = lower value 0.905 | S. cerevisiae deletion strains, strain wtn01, stronger effect = lower value 0.866 | S. cerevisiae strains, strain wild type, stronger effect = lower value 0.796
